Source: PubChem (several laboratories)
The list is not random: actives were taken first. Their share in the collection is about 1.4%.
BJeLR lethal = kills HRASV12-expressing BJeLR cells. BJeLR (HRASV12) viability, CellTiter-Glo ATP luminescence, 48 h. inhibition, % (test concentration not listed). actives 0.17% (n = 300,000). AID 1554; in the data active = inhibition above about 50%
PrP 5UTR inh = suppresses PrP 5' UTR mRNA reporter expression; cell-based PrP 5' UTR mRNA reporter, plate reader; inhibition, % (no concentration beside the values); actives 0.35% (n = 340,000); in the data active = inhibition above about 52%; also: 0 = median of the neutral control wells
PrPC surface inh = inhibitors of human cell surface prion protein PrPC. TR-FRET read-out. P04156. inhibition, % at 13.8 µM. actives 0.43% (n = 370,000). AID 720596; in the data active = inhibition above about 24%; also: 0% = median of the test wells and 100% = reference compound wells
RecA splice inh = Mtb RecA intein splicing inhibition; inhibition, % (no concentration beside the values); actives 0.75% (n = 290,000); P9WHJ3; cell-free RecA intein splicing, fluorescence; in the data active = inhibition above about 30%;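 also: 0% = vehicle wells and 100% = reference inhibitor control wells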
Target sequence (P9WHJ3 whole entry, looked up, canonical isoform): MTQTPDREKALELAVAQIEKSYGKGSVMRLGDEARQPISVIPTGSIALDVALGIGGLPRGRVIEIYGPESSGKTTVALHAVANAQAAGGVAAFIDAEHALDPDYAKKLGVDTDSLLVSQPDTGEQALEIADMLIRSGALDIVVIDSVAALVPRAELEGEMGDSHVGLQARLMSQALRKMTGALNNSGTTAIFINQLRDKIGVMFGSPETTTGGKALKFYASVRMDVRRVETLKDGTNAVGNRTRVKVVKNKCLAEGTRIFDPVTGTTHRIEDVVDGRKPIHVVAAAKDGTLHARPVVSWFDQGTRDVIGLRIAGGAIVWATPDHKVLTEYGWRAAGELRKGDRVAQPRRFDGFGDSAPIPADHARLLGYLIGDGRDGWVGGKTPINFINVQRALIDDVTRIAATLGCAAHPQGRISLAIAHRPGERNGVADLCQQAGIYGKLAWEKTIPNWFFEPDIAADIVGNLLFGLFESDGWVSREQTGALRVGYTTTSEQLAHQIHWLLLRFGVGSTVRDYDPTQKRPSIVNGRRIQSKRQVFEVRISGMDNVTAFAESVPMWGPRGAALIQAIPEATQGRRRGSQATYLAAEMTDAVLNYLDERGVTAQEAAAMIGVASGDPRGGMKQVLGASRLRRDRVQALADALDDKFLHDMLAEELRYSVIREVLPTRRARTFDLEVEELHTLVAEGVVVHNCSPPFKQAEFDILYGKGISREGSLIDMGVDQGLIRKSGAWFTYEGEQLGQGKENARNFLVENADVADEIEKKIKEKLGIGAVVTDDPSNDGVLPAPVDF
SARS 3CLpro inh = SARS-CoV 3CLpro protease inhibition; recombinant SARS-CoV 3CLpro, quenched FRET peptide cleavage; inhibition, % at 6 µM; actives 0.14% (n = 290,000); AID 1706; in the data active = inhibition above about 12%
Mtb hypoxia inh = inhibitors of hypoxia-regulated fluorescent reporter in Mycobacterium tuberculosis. actives 0.1% (n = 300,000). fluorescence inhibition, % (concentration not given with the values). M. tuberculosis hypoxia-regulated fluorescent reporter, fluorescence; in the data active = fluorescence inhibition mostly above about 23%, no sharp cut-off; inactive = mostly below about 17%
GFP chromophore = counter-screen: blocks GFP chromophore formation | shares compounds with RecA splice inh | cell-free GFP chromophore formation, fluorescence | EC50, µM | actives 83% (n = 2,100); call rule not given here
Active calls of the source: *; / = no result shown.

SMILES	BJeLR lethal	PrP 5UTR inh	PrPC surface inh	RecA splice inh	SARS 3CLpro inh	Mtb hypoxia inh	GFP chromophore
CC(C)(C)Nc1nc(Cl)nc(N(C#N)CN2C(=O)c3ccccc3S2(=O)=O)n1	-8	-14	5	51*	5	-4	39*
CCOc1ccc(S(=O)(=O)NCc2cccnc2)cc1C	4	-20	5	40*	1	23	>38
FC(F)(F)c1nnc(-c2ccccc2)nc1Oc1ccc(Cl)cc1Cl	-7	-17	8	61*	2	/	0.45*
CCC1C(=O)N(c2nc(C)cc(C)n2)N=C1C (stereo not given)	10	-15	9	67*	3	13	20*
COC(=O)C(Cc1ccccc1)NC(=O)C(N)CC(=O)OCc1ccccc1 (stereo not given)	/	/	/	/	/	19	/
Cc1ccsc1C=NN=C1C(=O)Nc2ccccc21	/	/	/	/	/	11	/
O=C(NCC(=O)N1CCN(Cc2ccccc2)CC1)c1ccc(Cl)cc1	7	-18	0	-1	-4	1	/
Clc1ccc(Cn2ncc3c(N4CCCCC4)ncnc32)c(Cl)c1	1	-3	-4	5	1	/	/
O=c1ccc2ccccc2c2ccccc12	/	/	8	/	/	/	/
COC(=O)C(Cc1ccccc1)NC(=O)[C@@]1(C)CC1C(NC(=O)OCc1ccccc1)c1ccccc1 (stereo not given in full)	/	/	/	/	/	-3	/
O=[N+]([O-])c1ccccc1NN=Cc1ccccc1Cl	/	/	/	/	/	21	/
COc1ccc(-c2cc(C(F)(F)F)nc(S(C)(=O)=O)n2)cc1	-10	-19	14	72*	1	2	14*
CC(=O)Nc1ccc(NC(=O)c2nc(S(=O)(=O)Cc3cccc(C)c3)ncc2Cl)cc1	25	8	71*	31*	-3	/	20*
COc1ccc(C2CC(=O)C=C(C=Cc3ccccc3)C2)cc1OC (stereo not given)	/	/	/	/	/	3	/
CCCCCCCN(C(=O)CCl)c1ccccc1C	-3	-23	-7	56*	2	18	18*
COc1ccccc1CN1CCSCC1	-1	-15	9	33*	7	5	25*
CCOC(=O)C1C2COc3ccc(OC)cc3C2N2C(=O)CN(Cc3ccccc3)C(=O)[C@@]12C (stereo not given in full)	/	/	/	/	/	10	/
COP(=O)(OC)c1nc(-c2ccccc2)oc1NCc1ccccc1	5	-16	7	2	-2	2	/
CCN(CC)C(=O)CSc1nsc(SCC(=O)N(CC)CC)c1C#N	/	-6	5	/	-4	/	/
CC(=O)OCCNc1cc(SCc2ccco2)c2nonc2c1[N+](=O)[O-]	-18	-3	/	78*	-3	-4	11*
N#Cc1ccc(-n2c(-c3ccccc3)nnc2-c2ccccc2)cc1C#N	4	-19	-9	50*	3	4	17*
COC1=C(c2ccccc2)C(=O)c2ccccc2C1=O	/	-30	-24	69*	-2	9	14*
Cc1[nH]n(-c2ncc(-c3ccccc3)s2)c(=O)c1C(c1ccc(Br)cc1)C(C#N)C#N (stereo not given)	-2	-3	0	7	2	-7	/
COc1cc(/C=C2\C(=O)N(c3ccc(NC(C)=O)cc3)N=C2c2ccccc2)ccc1O	/	-17	13	83*	1	6	>38
Cc1ccc(C)c(Sc2ccc(NC(=O)CCl)cc2)c1	1	/	3	91*	3	9	7*
Cc1ccc(NC(=O)c2sc3ncnc(N4CCN(c5ccccn5)CC4)c3c2C)c(C)c1	1	-20	-4	73*	-3	/	>38
COc1cccc(C=NNC(=O)CSc2ccccc2C)c1OC	/	/	/	/	/	8	/
